Bioassay records deposited in PubChem BioAssay by National Center for Advancing Translational Sciences (NCATS).
In the library only some 4.8% were active in any assay of this set; here they are far more common.
ATXN2 expr inh – reduces ATXN2 reporter expression in HEK-293 cells; HEK-293 ATXN2-luciferase reporter, luminescence, 24 h; Potency, µM (top dose mostly 57 µM), actives largely listed as inhibitors; 0.72% of 360,000 active; note: nearly all actives have a fitted effect of over 55% in size
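ATXN2-luciferase reporter cells (luciferase flanked by upstream and downstream ATXN2 gene portions) were treated 24 h at 37 °C with compounds at up to 57 uM. SteadyGlo luminescence gave expression; GF-AFC fluorescence gave viability.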
HepG2 viability – HepG2 cytotoxicity, counter-screen for TGF-b inhibitors | 0.76% of 410,000 active | Potency, µM (top dose mostly 46.1 µM), usual class: cytotoxic | AID 588856 | HepG2 CAGA-GFP viability, ATP luminescence, 18 h
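CellTiter-Glo luminescence gave cytotoxicity after 18 hours at 37 degrees C. The cells were HepG2 CAGA-GFP in 1% FBS DMEM, stimulated with 500 pg/mL TGF-beta after compound addition. %Activity was normalised to no-cell wells (complete cell-killing) and DMSO (no toxicity), and curves were fitted and classified.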
S2 tox – viability counter-screen for ATXN expression inhibitors; S2 cells (HEK-293 line with an ATXN2-luciferase reporter) viability, CellTiter-Fluor protease fluorescence, 24 h; Potency, µM (highest dose often 56.7 µM), most hits filed as cytotoxic; 0.49% of 400,000 active; AID 651635; note: nearly all actives have a fitted effect of over 40% in size
DRD3 antagonist – antagonists of human D3 dopamine receptor; P35462; D3R cells, DiscoveRx beta-arrestin luminescence, antagonist mode; hits give low values; max response, negative = inhibition, %; 2.5% of 360,000 active; in the data active = max response below about -50%; inconclusive = no clear call, values can overlap the other calls
Target sequence (P35462 whole entry, looked up): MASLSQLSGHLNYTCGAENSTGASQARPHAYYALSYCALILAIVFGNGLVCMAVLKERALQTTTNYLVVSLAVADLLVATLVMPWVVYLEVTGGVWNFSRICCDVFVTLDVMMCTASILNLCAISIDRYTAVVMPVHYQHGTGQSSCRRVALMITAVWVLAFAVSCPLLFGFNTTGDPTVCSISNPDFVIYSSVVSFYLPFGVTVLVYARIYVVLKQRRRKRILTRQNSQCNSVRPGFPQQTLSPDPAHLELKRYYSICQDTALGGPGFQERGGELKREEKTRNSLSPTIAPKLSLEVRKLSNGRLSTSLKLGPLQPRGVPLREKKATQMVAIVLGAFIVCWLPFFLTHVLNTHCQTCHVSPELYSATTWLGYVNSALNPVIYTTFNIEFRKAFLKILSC
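Cells expressing the human receptor were seeded at 1500 cells/well, incubated overnight at 37 degrees C in 5% CO2, then exposed to library compounds with dopamine controls for 90 minutes at 37 degrees C before luminescent detection.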
TGFb inhibitor – inhibitors of TGF-b signaling. HepG2 CAGA-GFP TGF-b/SMAD3 reporter, GFP fluorescence, 18 h; TGF-beta stimulated, 500 pg/mL final. Potency, µM (titrated, usually from 46.1 µM), hits mostly inhibitors. 1.2% of 410,000 active; note: nearly all actives have a fitted effect of over 65% in size
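Read-out: total well GFP (ex488/em500-530) summed from mean per-cell fluorescence. Cells: HEPG2 CAGA-GFP, 1% FBS DMEM, 18 h at 37 degrees C with 500 pg/mL final TGF-beta. Unstimulated wells served as the full-inhibition control; stimulated DMSO wells = 0%.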
DRD3 agonist – activates the human D3 dopamine receptor; 0.58% of 410,000 active; D3R DiscoveRx beta-arrestin cells, luminescence, 90 min; P35462; max activation, %; in the data active = max activation above about 30%
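Agonist mode: compounds and dopamine controls were applied to plated cells for 90 min at 37 degrees C after an overnight attachment at 1500 cells/well. Luminescent read-out followed 30 - 60 minutes at room temperature with DiscoveRx detection reagent.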
A number is an active result; - = inactive; ? = inconclusive; . = not tested or not shown. Unless noted, calls come from the whole dose curve; as a rule, active = well fitted curve in the direction sought with a large enough effect; inconclusive = small, poorly fitted or top-dose-only effect, or another doubt; inactive = no such curve, though single readings can be large; an effect the other way counts as inactive or inconclusive.

SMILES	ATXN2 expr inh	HepG2 viability	S2 tox	DRD3 antagonist	TGFb inhibitor	DRD3 agonist
Cc1cc(C)c(NC(=O)Nc2ccccc2C)c(Cl)c1	.	1.3µM	-	-	-	-
CC(C)COc1ccc(CC(=O)NO)cc1	.	-	.	.	-	.
CCOC(=O)C1Nc2c(F)cc(C)cc2C2c3ccccc3CC12 (stereo unspecified)	?	-	-	-54	?	-
CN(C)c1ccc(/C=C/c2ccnc3ccc(N)cc23)cc1	.	-	.	.	-	.
c1ccc(COc2ccccc2CNC23CC4CC(CC(C4)C2)C3)cc1	16µM	10µM	.	-	?	-
N#Cc1c(-c2ccccc2)nc(-c2ccncc2)[nH]c1=O	.	-	-	-	-	-
C[C@H](O)[C@@H]1CN2CCc3c([nH]c4ccc(-c5ccc6c(c5)OCO6)cc34)[C@@H]2C[C@@H]1N(C)C(=O)Nc1ccc(F)cc1	?	12.6µM	31.6µM	-	?	-
COc1cc(C=C2CCC/C(=C\c3ccc(O)c(OC)c3)C2=O)ccc1O	15.8µM	.	28.2µM	.	.	-
C/C(=C\c1ccccc1)CN1CCN(c2ccccc2F)CC1	-	-	-	-82.2	-	-
CN(c1cccc(NC(=O)c2ccc(Cl)c(S(=O)(=O)Nc3ccccc3)c2)c1)S(C)(=O)=O	-	-	-	-	-	52.3
O=C(Nc1cccc(N2CCC(NCc3cnn(-c4ccccc4)n3)CC2)c1)c1cccnc1	.	.	-	.	.	.
CSc1cccc(NC(=O)C2CCN(S(=O)(=O)c3ccc4c(c3)CCCN4C(=O)C3CCC3)CC2)c1	-	-	-	.	-	-
COc1cc(/C=C/c2ccnc3ccccc23)ccc1N(C)C	.	-	.	.	-	.
Cc1ccc(CN2[C@H](C)[C@H](c3ccccc3)OCCS2(=O)=O)cc1	.	-	.	.	-	.
CCCCc1nn2c(=O)cc(COC(=O)c3ccc(NC(=O)C4CCCCC4)cc3)nc2s1	.	-	.	.	-	-
COc1cc2nccc(Oc3ccc(NC(=O)NC4CC4)c(Cl)c3)c2cc1C(N)=O	3.43µM	.	.	.	.	.
O=C(Cc1ccc(F)cc1)NCc1ccc2c(c1)CCN2C(=O)c1ccc(F)cc1	.	-	.	.	-	-
N#Cc1ccc(-c2cccs2)nc1SCC(=O)Nc1cccc(C(F)(F)F)c1	-	11.2µM	-	.	?	-
c1cncc(OC2CCN(Cc3ccc4c(c3)CN(Cc3ccc5c(c3)CCO5)CCO4)CC2)c1	.	.	-	.	.	.
S=c1[nH]nc(-c2cccs2)n1/N=C/c1cn(-c2ccccc2)nc1-c1cccs1	-	-	-	-	18µM	30
O=C(C1CCCCC1)N1CCN(c2ccnc3cc(Cl)ccc23)CC1	17.8µM	-	?	-	-	-
O=C(NNC(=O)c1ccc(Cl)c(Cl)c1)c1ccncc1	-	4.5µM	-	-	-	-
Cc1ccc2c(=O)cc(C(=O)Nc3c(C)n(C)n(-c4ccccc4)c3=O)oc2c1	-	-	-	.	-	-
O=C(OCC1CCNCC1)c1ccc(F)cc1	.	-	.	-55	-	-
C/C=C(\C)CN1CCN(c2ccc(C)cc2)CC1	-	-	-	-78.8	-	-
COc1ccccc1-c1ccc(C(=O)N(C)CC2COCCO2)c(N2CCN(c3ccccc3F)CC2)n1 (stereo unspecified)	.	.	-	.	.	.
COc1cccc(Nc2nc(C(N)Cc3ccc(Cl)cc3)cs2)n1 (stereo unspecified)	25µM	-	32µM	-	?	-
Cc1ccc2c(c1)c1c3n2CCN(C(=O)CN2CCN(C)CC2)C3CCC1 (stereo unspecified)	-	-	-	?	?	-
COc1ccc(CNC(=O)CCCN2C(=O)CCn3nc(-c4cn(C)c5ccccc45)cc32)cc1	-	-	-	.	-	-
COc1cccc(CN2Cc3cccc4c3[C@H](C=CC4)CC2=O)c1	.	-	.	.	-	.
